Reference: PubChem BioAssay (NCATS)
Inconclusive results are not listed. Values without a mark were called inactive. Calls of active or inactive are those of the source. Calls follow the shape of the dose curve; as a rule, active = well fitted inhibition curve with a large enough effect; inconclusive = small, poorly fitted or top-dose-only effect; inactive = no such curve, though single readings can be large or run the other way.
% is scaled to controls: 0 for no effect and ±100 for the full control effect; potency is read from the fitted curve at half-maximal effect.

Assay: qHTS for Inhibitors of the Aldehyde Dehydrogenase Family (ALDH1A2, ALDH1A3, ALDH2, ALDH3A1) (AID 2061307); also: nearly all actives have a fitted effect of over 50% in size; as to Potency: test system not described further here
Conditions: ALDH inhibition qHTS; series mostly up to 50.3 µM; activity change, negative = inhibition: at the top concentration
In the case of `OCC1CCN(c2ccc3cc(Br)ccc3n2)CC1`, the Potency is reported as 8.91 µM (active).
For `CN1CCC(CNCc2nccc3c(=O)[nH]c(COc4ccc(Cc5ccccc5)cc4)nc23)C1` (stereo unspecified), the “activity change, negative = inhibition” value was 582%.
For `O=C(Nc1ccccc1OC(F)(F)F)c1csc(-c2ccc(F)cc2)n1`, the “activity change, negative = inhibition” value was -41.5% [at 34.4 µM].
For `O=C(Nc1ccnc(Cc2ccccc2)c1)c1ccc(-c2cccc([N+](=O)[O-])c2)o1`, the Potency was 2.01 µM (active).
For `O=C(O)c1csc(-n2[nH]c(-c3ccc(F)c(F)c3)cc2=O)n1`, the “activity change, negative = inhibition” value was -26.5%.
With `CCN1CCN(C2c3ccccc3-c3ccc(Br)cc32)CC1` (stereo unspecified) the “activity change, negative = inhibition” value was 34.2%.
For `N#Cc1ccsc1NC(=O)c1ccn(-c2ccccc2F)n1`, the Potency was 1 µM (active).
For `OC[C@H]1O[C@@H](OCc2ccccc2)[C@H](O)[C@@H](O)[C@H]1O`, the “activity change, negative = inhibition” value was -6.16%.
With `FC(F)(F)c1ccc(CNc2nc(-c3ccncc3)nc3ccccc23)cc1` the Potency was 4.47 µM (active).
In the case of `Cc1ccc(-c2cc(-c3c(Cc4ccc(S(N)(=O)=O)c(F)c4)c(CC4CC4)nn3-c3nc(C(=O)O)cs3)ccc2F)s1`, the Potency is reported as 17.9 µM (active).
With `O=C1CN(S(=O)(=O)c2cccc(C(=O)Nc3ccc(OC(F)(F)F)cc3)c2)CCN1` the “activity change, negative = inhibition” value was -5.52%.
For `O=C(c1cccs1)c1no[n+]([O-])c1C(=O)c1cccs1`, the Potency was 1.59 µM (active).
With `CCOc1ccc(CCNC(=O)c2cc3occc3[nH]2)cc1OCC` the “activity change, negative = inhibition” value was -25.9%.
For `N#Cc1ccc(NC(=O)Cc2csc3nc(-c4ccccc4)cn23)cc1`, the Potency was 18.2 µM (active).
With `O=C(c1cccc(F)c1)N1CCCC2(CCN(C(c3ccccc3)c3ccccc3)C2)C1` (stereo unspecified) the “activity change, negative = inhibition” value was -79.3%.
In the case of `O=C(Nc1nnc(C(F)(F)F)s1)c1ccc(Cl)cc1`, the “activity change, negative = inhibition” value is reported as -7.53%.
